Among all 39,000 compounds or so, about 3,300 (8.5%) were called active. What follows is part of a selection rich in actives, with near analogues and random picks from the rest.
What follows are compounds tested on HepG2 (assay: cytotoxicity call (relative viability < 0.9)). Conditions: 10 µM.

| SMILES | cytotoxicity call |
| --- | --- |
| COc1ccc(S(=O)(=O)Nc2cccc3c2O[C@H](CN(C)S(=O)(=O)c2ccccc2)[C@@H](C)CN([C@@H](C)CO)C3=O)cc1 | inactive |
| COc1ccc2oc(C(C)=O)cc2c1 | inactive |
| CCCCCCCCCc1ccc(OCCOCCOCCOCCOCCOCCOCCOCCOCCO)cc1 | active |
| C[C@@H]1CN([C@@H](C)CO[Si](C)(C)C(C)(C)C)C(=O)c2cc(NC(=O)Nc3ccccc3)ccc2O[C@@H](C)CCCCO[C@H]1CN(C)S(=O)(=O)c1ccc(F)cc1 | active |
| C[C@@H]1CN([C@@H](C)CO)C(=O)c2cc(NC(=O)c3ccccc3)ccc2O[C@@H](C)CCCCO[C@H]1CN(C)C(=O)Cc1ccccc1 | inactive |
| COCCOC(=O)N1C(=O)[C@@]2(c3cc(C#CCC(C(=O)OC)C(=O)OC)ccc31)[C@H](C(=O)NC[C@H](O)c1ccccc1)[C@H]1C(=O)O[C@H](c3ccccc3)[C@H](c3ccccc3)N1[C@@H]2c1ccc(OCCO)cc1 | inactive |
| C[C@H](CO)N1C[C@H](C)[C@@H](CN(C)C(=O)Cc2ccncc2)Oc2cc(C#CC3(O)CCCC3)ccc2S1(=O)=O | inactive |
| C[C@@H]1CCCCO[C@@H](CN(C)C(=O)Nc2ccc(F)cc2)[C@H](C)CN([C@H](C)CO)C(=O)c2cc(NS(=O)(=O)c3ccc(Cl)cc3)ccc2O1 | active |
| COc1ccc(NC(=O)N(C)C[C@@H]2OCCCC[C@@H](C)Oc3ccc(NS(=O)(=O)c4ccc(OC)cc4)cc3C(=O)N([C@@H](C)CO)C[C@@H]2C)cc1 | inactive |
| C[C@@H]1CN([C@H](C)CO)C(=O)CCCn2cc(nn2)CO[C@@H]1CN(C)C(=O)Nc1ccc(N2CCCCC2)cc1 | inactive |
| Cc1cc(CCC[C@H](CC(=O)NO)C(=O)N[C@H](C(=O)N[C@H](C)c2ccccc2)C(C)(C)C)ccc1-c1ccccc1 | active |
| COc1cnc(NS(=O)(=O)c2ccc(N)cc2)nc1 | inactive |
| C[C@@H]1CN([C@@H](C)CO)C(=O)c2cc(NC(=O)c3ccccc3)ccc2O[C@@H](C)CCCCO[C@H]1CN(C)Cc1ccccc1 | inactive |
| COc1ccc(S(=O)(=O)N(C)C[C@H]2Oc3c(NC(=O)c4ccncc4)cccc3C(=O)N([C@@H](C)CO)C[C@H]2C)cc1 | active |
| C[C@H](CO)N1C[C@H](C)[C@H](CN(C)C(=O)Nc2ccccc2)OCCCC[C@H](C)Oc2ccc(NS(=O)(=O)c3cccs3)cc2C1=O | inactive |
| C[C@@H]1CCCCO[C@@H](CN(C)S(=O)(=O)c2cccs2)[C@H](C)CN([C@@H](C)CO)C(=O)c2cc(NS(=O)(=O)c3cn(C)cn3)ccc2O1 | inactive |
| CO[C@H]1O[C@H](CO)[C@@H](OC(=O)Nc2ccccc2-c2ccccc2)[C@H](OC(=O)Nc2ccc3c(c2)OCO3)[C@H]1OC(=O)Nc1ccc2c(c1)OCO2 | inactive |
| COc1ccc(S(=O)(=O)N(C)C[C@@H]2OCCCC[C@@H](C)Oc3ccc(NS(=O)(=O)c4cn(C)cn4)cc3C(=O)N([C@H](C)CO)C[C@@H]2C)cc1 | inactive |
| C=CCOc1ccc(C(=O)C2=C(O)C(=O)N(CCCN3CCOCC3)[C@@]23C(=O)N(C)c2ccccc23)cc1C | inactive |
| Cc1noc(C)c1NC(=O)N(C)C[C@@H]1OCCCC[C@H](C)Oc2ccc(NC(=O)c3ccccc3)cc2C(=O)N([C@@H](C)CO)C[C@@H]1C | inactive |
| NNC(=O)c1cccc(C(=O)NO)c1 | inactive |
| COc1ccc(NC(=O)Nc2ccc3c(c2)C(=O)N([C@H](C)CO)C[C@@H](C)[C@H](CN(C)CC2CC2)OCCCC[C@H](C)O3)cc1 | inactive |

| SMILES | cytotoxicity call |
| --- | --- |
| CN(C)CC(=O)N[C@H]1CC[C@H](CCNS(=O)(=O)c2ccccc2)O[C@@H]1CO | inactive |
| C[C@@H]1CN([C@H](C)CO)C(=O)c2cc(NC(=O)c3ccncc3)ccc2O[C@H]1CN(C)Cc1ccc(-c2ccccc2)cc1 | active |
| C[C@@H]1CN([C@H](C)CO)S(=O)(=O)c2ccc(C#C[C@@H](C)O)cc2O[C@@H]1CN(C)C(=O)C1CCCCC1 | inactive |
| C[C@H]1CCCCO[C@H](CN(C)S(=O)(=O)c2ccc(Cl)cc2)[C@@H](C)CN([C@@H](C)CO)C(=O)c2cc(NS(=O)(=O)c3cccs3)ccc2O1 | inactive |
| C[C@H](CO)N1C[C@H](C)[C@@H](CN(C)C(=O)Nc2ccnc(N3CCOCC3)c2)OCc2cnnn2CCCC1=O | inactive |
| C[C@H](CO)N1C[C@H](C)[C@@H](CN(C)C(=O)Nc2ccccc2)Oc2ccc(NC(=O)Cn3cnnn3)cc2C1=O | inactive |
| N#Cc1ccccc1C#CCO | inactive |
| CC(C)(C)S(=O)N1Cc2cc(C(=O)NCc3ccc(Oc4ccccc4)cc3)nc(-c3cccc(C#CCC4CCCC4)c3)c2[C@@H]1CCO (some centres not stated) | inactive |
| O=C(CCCCCNC(=O)OCc1ccc(CO[C@H]2C[C@@H](c3ccccc3)C=C(C(=O)N3CCN(Cc4ccccc4)CC3)O2)cc1)NO | inactive |
| Cc1noc(C)c1NC(=O)N(C)C[C@@H]1OCCCC[C@H](C)Oc2ccc(NS(=O)(=O)c3cccs3)cc2C(=O)N([C@@H](C)CO)C[C@H]1C | inactive |
| C[C@@H]1CN([C@H](C)CO)C(=O)c2cc(NC(=O)Nc3ccc(C(F)(F)F)cc3)ccc2O[C@@H](C)CCCCO[C@H]1CN(C)Cc1ccccc1 | active |
| O=C(C[C@@H]1C[C@H]2c3cc(NC(=O)NC4CCCC4)ccc3O[C@H]2[C@H](CO)O1)NCc1ccc(Oc2ccccc2)cc1 | inactive |
| COC(=O)c1c(C(=O)OC)c2n(c(=O)c1-c1ccccc1)[C@@H]1c3ccccc3O[C@@](COCc3ccc(OC)cc3)([C@@H]1CO[Si](C)(C)C(C)(C)C)N2C | inactive |
| CN1CCN(S(=O)(=O)c2ccc(CN)cc2)CC1 | inactive |
| C[C@H](O)C#Cc1cnc2c(c1)C(=O)N([C@@H](C)CO)C[C@@H](C)[C@H](CN(C)C(=O)Nc1ccc(C(F)(F)F)cc1)O2 | inactive |
| COc1ccc(NC(=O)N(C)C[C@@H]2Oc3ccc(NC(=O)CCN4CCOCC4)cc3C(=O)N([C@@H](C)CO)C[C@@H]2C)cc1 | inactive |
| C[C@@H]1CN([C@@H](C)CO)C(=O)Cc2cc(NC(=O)Nc3cccc4ccccc34)ccc2O[C@H]1CN(C)Cc1ccc(Cl)c(Cl)c1 | inactive |
| C[C@@H]1CN([C@H](C)CO)C(=O)c2cccc(NC(=O)Nc3ccc(C(F)(F)F)cc3)c2O[C@@H]1CN(C)Cc1ccc(Cl)c(Cl)c1 | active |
| Cc1ccc(S(=O)(=O)Nc2ccc3c(c2)C(=O)N([C@@H](C)CO)C[C@H](C)[C@@H](CN(C)C(=O)NC2CCCCC2)OCCCC[C@H](C)O3)cc1 | active |
| C[C@H](CO)N1C[C@H](C)[C@@H](CN(C)C(=O)Nc2ccc(C(F)(F)F)cc2)Oc2ccc(NC(=O)Nc3ccc(C(F)(F)F)cc3)cc2C1=O | active |
| Cn1nnnc1NCc1ccccc1 | inactive |
| C[C@@H]1CN([C@H](C)CO)C(=O)CCCn2cc(nn2)CO[C@H]1CN(C)C(=O)Nc1cccc(C(F)(F)F)c1 | inactive |

| SMILES | cytotoxicity call |
| --- | --- |
| CN1CCN(C(=O)C[C@@H]2C=C[C@H](NC(=O)Cc3ccccn3)[C@@H](CO)O2)CC1 | inactive |
| C[C@H](CO)N1C[C@H](C)[C@@H](CN(C)C(=O)Nc2cccc3ccccc23)OCCCC[C@H](C)Oc2ccc(NC(=O)c3ccccc3)cc2C1=O | inactive |
| CC(C)NC(=O)Nc1ccc2c(c1)CC(=O)N([C@H](C)CO)C[C@H](C)[C@H](CN(C)Cc1ccc(Oc3ccccc3)cc1)O2 | inactive |
| Cc1noc(C)c1S(=O)(=O)Nc1ccc2c(c1)C(=O)N([C@@H](C)CO)C[C@H](C)[C@@H](CN(C)Cc1ccc(C(=O)Nc3ccccc3N)cc1)OCCCC[C@@H](C)O2 | inactive |
| C[C@@H]1CCCCO[C@@H](CN(C)S(=O)(=O)c2cn(C)cn2)[C@H](C)CN([C@H](C)CO)C(=O)c2cc(NC(=O)Nc3cccc4ccccc34)ccc2O1 | inactive |
| C[C@@H]1CCCCO[C@H](CN(C)S(=O)(=O)c2ccccc2)[C@@H](C)CN([C@@H](C)CO)C(=O)c2cc(NC(=O)Nc3cccc4ccccc34)ccc2O1 | inactive |
| O=C(C[C@@H]1CC[C@H]2[C@@H](COC[C@@H](O)CN2Cc2cc(F)ccc2F)O1)N[C@@H]1CCN(Cc2ccccc2)C1 | inactive |
| C[C@@H]1CN([C@H](C)CO)C(=O)CCCn2nncc2CO[C@@H]1CN(C)C(=O)Nc1cccc2ccccc12 | inactive |
| Cc1ccc(S(=O)(=O)N(C)C[C@H]2Oc3ccc(NC(=O)c4ccncc4)cc3C(=O)N([C@H](C)CO)C[C@@H]2C)cc1 | inactive |
| CS(=O)(=O)Nc1ccc2c(c1)[C@H]1C[C@@H](CC(=O)NCC3CC3)O[C@H](CO)[C@H]1O2 | inactive |
| COc1ccc(NC(=O)N(C)C[C@@H]2Oc3ccc(NC(=O)CCCN(C)C)cc3C(=O)N([C@H](C)CO)C[C@@H]2C)cc1 | inactive |
| CC(=O)O[C@@H]1[C@H](OC(C)=O)N(C)C(=O)N1C | inactive |
| C[C@H](CO)N1C[C@H](C)[C@H](CN(C)Cc2ccc(Oc3ccccc3)cc2)Oc2ccc(NC(=O)Nc3ccc(C(F)(F)F)cc3)cc2C1=O | active |
| C[C@H](CO)N1C[C@H](C)[C@H](CN(C)S(=O)(=O)c2ccc(Cl)cc2)Oc2ccc(NC(=O)Cn3cnnn3)cc2CC1=O | inactive |
| C[C@H](CO)N1C[C@H](C)[C@H](CN(C)Cc2ccc(C(F)(F)F)cc2)Oc2ccc(NC(=O)Nc3ccc4c(c3)OCO4)cc2C1=O | inactive |
| Cc1cc(C)n(-c2nc3c(c(=O)n(CCN4CCOCC4)c(=O)n3C)n2C)n1 | inactive |
| C[C@@H]1CN([C@H](C)CO)C(=O)Cc2cc(NC(=O)Cc3ccccc3)ccc2O[C@H]1CN(C)Cc1ccc(Oc2ccccc2)cc1 | inactive |
| COc1ccc(NC(=O)Nc2ccc3c(c2)C(=O)N([C@H](C)CO)C[C@@H](C)[C@H](CN(C)C(=O)Nc2ccccc2)OCCCC[C@@H](C)O3)cc1 | inactive |
| CC(C)CC#Cc1ccc2c(c1)O[C@H](CN(C)C(=O)NC1CCCC1)[C@H](C)CN([C@H](C)CO)S2(=O)=O | inactive |
| COc1ccc2nc(S(=O)Cc3ncc(C)c(OC)c3C)[nH]c2c1 (configuration not stated) | inactive |
